Test [1] can be described thus: differential killing of epithelial or mesenchymal cells, primary screen, imaging, PC-3E GFP, TEM4-18 mCherry, co-culture (AID 1345086).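 For all read-outs here: cells exposed to compound for 72 h before imaging.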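 For red/green cell ratio (normalised): normalised mesenchymal count divided by normalised epithelial count so high means epithelial killing.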 The note with it: imaging cell counts, at 1 µM; for red/green cell ratio (normalised): actives lie on both sides.
Test [2] deals with Aerobactin synthetase IucA (Klebsiella pneumoniae hvKP1). The test is described as follows: Biochemical IucA enzyme inhibition primary screen of the Spectrum library (AID 1346200; call rule not given here;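 note: 100% = wells without compound and 0% = wells lacking enzyme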). The note with it: malachite green pyrophosphate, A620, at 8 µM, stronger effect = lower value.
The target in test [3] is Mitogen-activated protein kinase 7 (Homo sapiens) (UniProt Q13164). The test is described as follows: ERK5 transactivation activators in reporter cells, primary screen, cell-based, HTS (AID 1508626;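 active = luciferase signal above three times the same-plate solvent-only control wells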;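 note: luciferase driven by Gal4-ERK5 fusion binding five Gal4 sites before minimal TATA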). The note with it: HeLa Gal4-ERK5 transactivation, 18 h, at 5 µM, stronger effect = higher value.
A short description of test [4]: polyglutamine-triggered caspase-3 activation inhibitors, cell-based (AID 1583). The note with it: polyglutamine-induced caspase-3 activation, cell assay; stronger effect = higher value;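 tested at 10 µM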.
A short description of test [5]: suppressors of polyQ aggregation in yeast, 75Q-TubU reporter (AID 1593). The following applies: Yeast 75Q polyglutamine aggregation reporter.
The nature of test [6]: rescue of polyQ-huntingtin neuronal dysfunction in worms, whole organism, C. elegans mechanosensory neurons, N-terminal huntingtin (AID 1599). The note with it: touch response, stronger effect = higher value.
Test [7] can be described thus: inhibitors of mitochondrial cytochrome c release, biochemical, purified mitochondria (AID 1603).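 Note: mouse liver mitochondria challenged with calcium chloride; signal normalized to the plate average as 100%.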 The note with it: stronger effect = lower value.
The nature of test [8]: inhibitors of polyQ protein aggregation (AID 1604). The note with it: polyglutamine-induced protein aggregation inhibition assay; stronger effect = higher value; tested at 2.5 µM.
Test [9] is described as follows: enhancers of glutamate uptake in motor neurons, MN-1 cell line (AID 1612).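 Note: tested at 1 µM final; 0% = mean of DMSO vehicle wells on each plate; positive means more glutamate uptake than control and negative means less.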 The following applies: MN-1 motor neuron cells, stronger effect = higher value.
The nature of test [10]: reducers of polyQ inclusions in PC12 cells, cell-based, NGF-treated PC12, GFPQ80 (AID 1614).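 Note: lower means fewer inclusions and 0 means no inclusions at all.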 The following applies: PC12 NGF-treated GFP-polyQ80 inclusion reduction.
Test [11] can be described thus: suppressors of polyglutamine aggregation in yeast, 75Q-TubH (AID 1616). The note with it: S. cerevisiae 75Q-TubH polyglutamine aggregation suppression; stronger effect = higher value.
The nature of test [12]: liver-stage malaria parasite growth inhibition, primary screen, cell-based, HepG2, luciferase luminescence, HepG2 viability (AID 624349; in the data active = parasite load remaining mostly below about 12%, no sharp cut-off; inactive = mostly above about 10%;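 note: 100% = mean of DMSO negative control wells on the same plate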). The note with it: P. berghei liver stage in HepG2, luciferase luminescence, concentration not given here; parasite load remaining: stronger effect = lower value; viability: measured here: HepG2 viability without parasites.
Test [13] can be described thus: sensitizers of A549 cells to miR-34 induction, primary screen, imaging, A549 dox-inducible miR-34, nuclei and caspase counts (AID 1347080;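 active = compounds whose cell count with miR-34 switched on is under 0.7 times the count with it off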). The note with it: A549 miR-34 inducible, Hoechst nuclei count, 48 h.
Test [14] deals with Huntingtin (Homo sapiens) (UniProt P42858). The test can be described thus: inhibitors of mutant Htt aggregation in vitro, dose response, QA1 (AID 1584). The following applies: in vitro mutant huntingtin aggregation assay; confirmation test; at 10 µM; stronger effect = lower value.
The nature of test [15]: protection against mutant huntingtin cytotoxicity, PC12 cells, LDH release (AID 1610). The note with it: PC12 mutant huntingtin toxicity, final LDH at 4 uM, stronger effect = lower value. A general note: LDH in the medium is a marker of cell lysis.
Test [16] is described as follows: mitochondrial permeability transition inhibitors (AID 1580; call rule not given here). The note with it: isolated mitochondria, permeability transition inhibition.
Test [17] addresses NAD(+) hydrolase SARM1 (Homo sapiens) (UniProt Q6SZW1). The test can be described thus: SARM1 TIR NADase inhibitors, cell lysate, NAD-Glo luminescence (AID 1508614;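 active = compound whose remaining NAD level is above about 45 nM, limit read from the data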;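 note: higher remaining NAD means stronger inhibition of SARM1 NADase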). The following applies: SAM-TIR HEK293T lysate NADase, at 1 µM, stronger effect = higher value.
The nature of test [18]: survival rescue of mitochondrial mutant cells in low glucose, primary screen, MELAS cybrids, Rieske KO mouse fibroblasts, CellTiter-Glo (AID 1508586;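 active = mean z-score across replicates of 1.96 or higher in either the MELAS or the Rieske mutant cell line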;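 note: z relative to plate mean and SD of compound and empty wells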).
A short description of test [19]: viability rescue of complex I mutant cybrids, primary screen, cell-based, galactose medium, ATP luminescence (AID 1645843;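 active = z-score of at least 1.8 in each of two replicates, scored against plate mean and spread of sample wells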;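 note: positive z means more ATP and so rescue of galactose-driven cybrid death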). The note with it: complex I mutant cybrid cells, 72 h, stronger effect = higher value.
The nature of test [20]: hESC survival regulators, cell-based (AID 493140; call rule not given here;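 note: cells exposed to compounds for four days before counting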). The note with it: human embryonic stem cell survival screen; stronger effect = higher value.
[21] abbreviates: counts scaled to control wells, 1 = unselective.
Where [22] appears, read: measured here: epithelial PC-3E GFP cell survival.
Where [23] appears, read: measured here: mesenchymal TEM4-18 mCherry cell survival.
Setting [24] is: measured here: relative caspase fold change +Dox/-Dox.
The mark [25] stands for this setting: measured here: total cells with miR-34 induction, stronger effect = lower value.
[26] abbreviates: measured here: total cells without miR-34 induction.

Structures are written as SMILES. Several values for one entry are separate records, joined by “and”; a condition that tells them apart may be missing. Equal values may be shown once. Results filed as inconclusive are left out. For some of these results: Entries with a potency or affinity are not part of this list. Activity calls are given as the source filed them.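 Rule for the calls, unless noted: active = compounds killing one labelled cell type while sparing the other, by normalised counts and ratio limits, not self-fluorescent; inactive = the rest.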

Broadly, the inhibition is the change of the read-out against control, counted positive when it falls. The viability is a read-out of living cells in per cent, often relative to untreated cells. Usually EC50 stands for the concentration giving half of the maximal effect.

Chain of Mitogen-activated protein kinase 7 (Homo sapiens) (Q13164 whole entry, looked up, the tested form may be a part): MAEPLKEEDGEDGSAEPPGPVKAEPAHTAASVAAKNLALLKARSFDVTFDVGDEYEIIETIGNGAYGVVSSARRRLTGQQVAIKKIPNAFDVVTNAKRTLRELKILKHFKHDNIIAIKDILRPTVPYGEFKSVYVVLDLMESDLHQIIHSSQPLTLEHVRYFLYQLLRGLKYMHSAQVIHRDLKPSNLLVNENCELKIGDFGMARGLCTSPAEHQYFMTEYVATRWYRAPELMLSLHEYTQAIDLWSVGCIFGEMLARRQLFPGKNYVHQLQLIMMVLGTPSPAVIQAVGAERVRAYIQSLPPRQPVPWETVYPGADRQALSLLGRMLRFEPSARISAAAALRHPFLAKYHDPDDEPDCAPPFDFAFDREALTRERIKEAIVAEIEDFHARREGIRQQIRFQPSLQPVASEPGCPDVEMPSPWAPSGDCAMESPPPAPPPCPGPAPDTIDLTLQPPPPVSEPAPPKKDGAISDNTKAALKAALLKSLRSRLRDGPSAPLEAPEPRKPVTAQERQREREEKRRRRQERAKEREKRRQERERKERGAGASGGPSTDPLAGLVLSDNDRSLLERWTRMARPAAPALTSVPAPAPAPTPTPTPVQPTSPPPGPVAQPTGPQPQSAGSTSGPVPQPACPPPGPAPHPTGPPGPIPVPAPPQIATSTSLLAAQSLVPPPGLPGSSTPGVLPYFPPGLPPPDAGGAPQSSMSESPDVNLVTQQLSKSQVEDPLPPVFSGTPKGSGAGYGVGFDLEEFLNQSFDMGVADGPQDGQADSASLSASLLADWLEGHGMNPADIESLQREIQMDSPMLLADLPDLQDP
Chain of NAD(+) hydrolase SARM1 (Homo sapiens) (Q6SZW1 whole entry, looked up): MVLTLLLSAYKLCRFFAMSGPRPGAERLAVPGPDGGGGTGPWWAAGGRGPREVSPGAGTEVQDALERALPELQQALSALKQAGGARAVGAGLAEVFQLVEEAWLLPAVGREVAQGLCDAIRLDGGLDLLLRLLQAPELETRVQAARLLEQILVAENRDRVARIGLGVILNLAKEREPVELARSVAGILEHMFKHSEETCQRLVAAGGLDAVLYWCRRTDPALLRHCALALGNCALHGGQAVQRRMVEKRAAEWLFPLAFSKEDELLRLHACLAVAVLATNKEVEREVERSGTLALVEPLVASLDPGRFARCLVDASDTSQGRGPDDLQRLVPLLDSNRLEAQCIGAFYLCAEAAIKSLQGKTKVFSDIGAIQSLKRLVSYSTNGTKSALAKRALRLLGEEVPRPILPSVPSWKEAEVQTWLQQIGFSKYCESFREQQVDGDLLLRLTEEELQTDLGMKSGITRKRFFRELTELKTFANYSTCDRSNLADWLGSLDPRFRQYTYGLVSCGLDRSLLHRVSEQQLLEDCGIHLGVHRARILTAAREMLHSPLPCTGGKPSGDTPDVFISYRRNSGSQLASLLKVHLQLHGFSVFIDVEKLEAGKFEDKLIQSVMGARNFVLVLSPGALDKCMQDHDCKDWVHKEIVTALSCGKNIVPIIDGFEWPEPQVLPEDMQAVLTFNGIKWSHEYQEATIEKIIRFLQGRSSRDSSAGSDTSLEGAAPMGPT
Chain of Huntingtin (Homo sapiens) (P42858 whole entry, looked up): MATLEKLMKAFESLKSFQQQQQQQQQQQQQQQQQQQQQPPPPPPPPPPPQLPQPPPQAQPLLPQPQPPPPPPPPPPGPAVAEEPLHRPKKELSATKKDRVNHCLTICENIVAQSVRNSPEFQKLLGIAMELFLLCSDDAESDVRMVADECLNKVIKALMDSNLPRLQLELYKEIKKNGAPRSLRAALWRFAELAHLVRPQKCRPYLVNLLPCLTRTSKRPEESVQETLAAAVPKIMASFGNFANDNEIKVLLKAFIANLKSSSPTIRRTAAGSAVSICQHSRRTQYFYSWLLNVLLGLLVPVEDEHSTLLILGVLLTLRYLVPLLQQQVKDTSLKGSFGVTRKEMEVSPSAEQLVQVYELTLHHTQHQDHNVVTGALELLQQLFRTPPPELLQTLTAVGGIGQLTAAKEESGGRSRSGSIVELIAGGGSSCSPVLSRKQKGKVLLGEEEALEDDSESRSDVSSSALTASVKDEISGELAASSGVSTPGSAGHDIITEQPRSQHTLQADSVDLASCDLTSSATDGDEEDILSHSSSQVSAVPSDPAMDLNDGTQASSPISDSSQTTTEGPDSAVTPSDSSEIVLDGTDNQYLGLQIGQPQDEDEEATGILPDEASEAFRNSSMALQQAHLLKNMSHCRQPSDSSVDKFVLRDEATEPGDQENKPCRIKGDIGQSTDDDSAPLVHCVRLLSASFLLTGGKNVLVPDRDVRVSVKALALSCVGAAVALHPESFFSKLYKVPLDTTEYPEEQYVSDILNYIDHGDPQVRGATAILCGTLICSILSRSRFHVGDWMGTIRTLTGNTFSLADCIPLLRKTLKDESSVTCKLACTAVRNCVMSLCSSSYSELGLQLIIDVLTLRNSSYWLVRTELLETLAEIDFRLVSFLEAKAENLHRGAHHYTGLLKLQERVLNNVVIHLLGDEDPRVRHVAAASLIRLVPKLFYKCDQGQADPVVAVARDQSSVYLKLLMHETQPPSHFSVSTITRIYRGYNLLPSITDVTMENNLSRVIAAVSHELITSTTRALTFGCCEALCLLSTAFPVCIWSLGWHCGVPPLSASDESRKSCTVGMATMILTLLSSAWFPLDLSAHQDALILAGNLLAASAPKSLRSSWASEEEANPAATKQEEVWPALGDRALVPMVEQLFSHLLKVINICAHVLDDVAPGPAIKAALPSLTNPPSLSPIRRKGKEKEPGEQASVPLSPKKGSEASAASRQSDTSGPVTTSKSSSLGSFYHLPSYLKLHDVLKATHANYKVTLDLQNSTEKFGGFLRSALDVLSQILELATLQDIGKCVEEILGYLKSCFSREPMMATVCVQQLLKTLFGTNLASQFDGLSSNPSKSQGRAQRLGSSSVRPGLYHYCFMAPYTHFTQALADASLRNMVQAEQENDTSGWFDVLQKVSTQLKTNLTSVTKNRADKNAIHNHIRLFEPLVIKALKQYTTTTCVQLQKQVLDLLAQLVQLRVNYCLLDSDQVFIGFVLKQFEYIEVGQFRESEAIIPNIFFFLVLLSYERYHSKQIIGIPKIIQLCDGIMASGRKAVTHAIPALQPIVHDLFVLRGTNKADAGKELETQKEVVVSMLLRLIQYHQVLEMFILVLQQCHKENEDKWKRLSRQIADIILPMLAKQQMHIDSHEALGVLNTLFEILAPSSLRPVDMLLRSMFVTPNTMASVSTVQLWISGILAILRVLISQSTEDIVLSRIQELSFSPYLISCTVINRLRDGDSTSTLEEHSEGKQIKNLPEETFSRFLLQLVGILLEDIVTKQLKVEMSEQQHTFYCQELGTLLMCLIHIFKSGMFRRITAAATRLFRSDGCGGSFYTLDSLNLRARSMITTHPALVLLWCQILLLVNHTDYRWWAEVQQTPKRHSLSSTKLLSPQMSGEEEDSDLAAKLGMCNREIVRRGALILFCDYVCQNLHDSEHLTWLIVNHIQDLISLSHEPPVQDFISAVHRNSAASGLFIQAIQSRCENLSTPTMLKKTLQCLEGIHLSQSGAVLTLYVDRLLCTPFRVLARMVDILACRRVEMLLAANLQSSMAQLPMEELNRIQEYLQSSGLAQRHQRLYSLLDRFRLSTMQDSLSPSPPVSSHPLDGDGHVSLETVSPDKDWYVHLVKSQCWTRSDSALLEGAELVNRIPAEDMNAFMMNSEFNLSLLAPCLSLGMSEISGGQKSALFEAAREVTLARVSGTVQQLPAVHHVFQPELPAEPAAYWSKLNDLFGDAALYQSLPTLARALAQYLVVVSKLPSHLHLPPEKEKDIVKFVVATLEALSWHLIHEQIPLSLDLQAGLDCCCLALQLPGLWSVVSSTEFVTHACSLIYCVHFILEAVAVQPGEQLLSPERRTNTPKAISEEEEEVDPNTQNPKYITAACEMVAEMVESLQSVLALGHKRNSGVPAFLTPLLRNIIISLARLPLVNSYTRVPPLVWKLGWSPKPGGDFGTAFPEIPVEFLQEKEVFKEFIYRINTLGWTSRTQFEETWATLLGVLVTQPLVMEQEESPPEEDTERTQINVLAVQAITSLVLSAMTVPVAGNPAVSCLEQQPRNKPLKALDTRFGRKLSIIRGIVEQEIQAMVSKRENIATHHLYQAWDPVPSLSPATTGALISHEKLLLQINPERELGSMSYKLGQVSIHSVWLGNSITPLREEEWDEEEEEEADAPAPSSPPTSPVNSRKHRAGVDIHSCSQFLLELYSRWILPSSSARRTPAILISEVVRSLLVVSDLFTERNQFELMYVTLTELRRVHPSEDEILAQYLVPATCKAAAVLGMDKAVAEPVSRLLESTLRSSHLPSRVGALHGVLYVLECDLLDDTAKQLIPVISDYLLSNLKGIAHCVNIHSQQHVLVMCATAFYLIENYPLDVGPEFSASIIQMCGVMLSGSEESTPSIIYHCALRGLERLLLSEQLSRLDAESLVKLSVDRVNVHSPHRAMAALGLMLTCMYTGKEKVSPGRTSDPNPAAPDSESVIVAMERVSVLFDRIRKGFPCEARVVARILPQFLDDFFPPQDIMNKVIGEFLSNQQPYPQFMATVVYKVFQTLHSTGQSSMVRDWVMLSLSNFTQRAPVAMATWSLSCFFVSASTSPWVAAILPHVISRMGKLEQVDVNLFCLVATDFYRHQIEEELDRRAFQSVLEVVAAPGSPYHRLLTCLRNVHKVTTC

Turning to `Cc1cc(OC(=O)N2CCCCC2)c(C(C)C)cc1[N+](C)(C)C`, the red/green cell ratio (normalised) in test [1] (setting [21]) was 0.97 (inactive). In addition, the normalised cell number was 1.16 in [1] (setting [22]) and 1.13 in test [1] (setting [23]). For the same compound, the activity remaining in [2] is 125% (inactive). Further, the luciferase signal in test [3] is 48 AU (inactive).

With `CCN1C[C@@]2(COC)C3[C@@H](OC)[C@H]4[C@@H]1[C@]3(C(OC)C[C@H]2O)C1C[C@@]2(O)[C@H](OC(=O)c3ccccc3)C1[C@]4(OC(C)=O)[C@@H](O)[C@@H]2OC` (some centres undefined), the inhibition in test [4] was -1.76%. The compound also showed a score in test [5] of 0.9. In test [6], this compound gave a rescue above control of -1.73. The cytochrome c release ratio in test [7] came out at 0.91. The compound further displayed an inhibition of aggregation in test [8] of 65.4%. The glutamate uptake change in test [9] was determined as 9.78%. In test [10], the inclusion score was determined as 2. In addition, in test [11], the aggregation suppression score turned out to be 1.1. The parasite load remaining in test [12] is 85.5% (inactive) and 32.5% (inactive). In addition, the viability in test [12] is 79.4% and 105%. The red/green cell ratio (normalised) in [1] is 1.07 (inactive). The normalised cell number in [1] (setting [22]) worked out at 1.01; in test [1] (setting [23]), 1.07. Moreover, the activity remaining in test [2] was 113% (inactive). For the same compound, the fold change is 0.875 (inactive) in test [13] (stronger effect = lower value) and 3.63 in test [13] (setting [24]). The cell count in test [13] (setting [25]) worked out at 11000; in test [13] (setting [26]) it was 12600.

Take `CC(=O)O[C@@H]1CC2C(C)(C)C(=O)C=C[C@]2(C)C2CC[C@]3(C)C(=CC(=O)O[C@H]3c3ccoc3)[C@@]21C` (some centres undefined): the red/green cell ratio (normalised) in [1] is 1.01 (inactive). Further, the normalised cell number is 0.98 in test [1] (setting [22]) and 0.99 in test [1] (setting [23]). In addition, the activity remaining in test [2] was 123% (inactive).

As for `CC1OC(=O)[C@@H](C(C)C)NC(=O)C(C(C)C)OC(=O)[C@H](C(C)C)NC(=O)C(C)OC(=O)[C@@H](C(C)C)NC(=O)C(C(C)C)OC(=O)[C@H](C(C)C)NC(=O)C(C)OC(=O)[C@@H](C(C)C)NC(=O)C(C(C)C)OC(=O)[C@H](C(C)C)NC1=O` (some centres undefined), in test [1], the red/green cell ratio (normalised) was 0.92 (inactive). Moreover, the figures for the normalised cell number in test [1] (setting [22]) and in [1] (setting [23]) were 0.32 and 0.29, respectively. Moreover, the activity remaining in [2] was 122% (inactive).

Regarding `OCC(O)[C@H]1O[C@@H]2O[C@H](C(Cl)(Cl)Cl)O[C@@H]2[C@H]1O` (some centres undefined), in test [1], the red/green cell ratio (normalised) is 0.83 (inactive). Further, the normalised cell number in test [1] (setting [22]) turned out to be 1.02; in [1] (setting [23]) it was 0.85. In addition, the fold change was 0.871 (inactive) in [13] (stronger effect = lower value) and 0.819 in test [13] (setting [24]). Further, the cell count in test [13] (setting [25]) amounted to 8180; in [13] (setting [26]) it was 9390.

For `CC(C)=CCCC1(C)C=Cc2c(O)c3c(c(CC=C(C)C)c2O1)OC12C(=CC4CC1C(C)(C)OC2(C/C=C(/C)C(=O)O)C4=O)C3=O` (centres undefined), in [4], the inhibition was 78.5%. Moreover, the aggregation ratio in test [14] was determined as 0.274. For the same compound, the score in test [5] was determined as 0.45. Also, in [6], the rescue above control was -1.66. Further, the cytochrome c release ratio in [7] was 3.17. The compound also had an inhibition of aggregation in [8] of 100%. The normalised LDH release in test [15] is 0.491. Moreover, the glutamate uptake change in test [9] is -92.9%. Further, the aggregation suppression score in test [11] was found to be 0.449. In test [1], the red/green cell ratio (normalised) is 1.03 (inactive). Besides, the normalised cell number stood at 1.09 in test [1] (setting [22]) and 1.13 in test [1] (setting [23]). Also, in test [2], the activity remaining was 120% (inactive).

For the compound `CCCCC[C@H]1C(=O)O[C@H](C)[C@H](NC(=O)c2cccc(NC=O)c2O)C(=O)O[C@@H](C)[C@@H]1OC(=O)CC(C)C`, the EC50 in test [16] was 300 nM (active). Besides, the inhibition in test [4] is 29.9%. In [5], this compound registered a score of 0.73. This compound also came in with a rescue above control in [6] of -18. Besides, the cytochrome c release ratio in [7] was 0.26. In test [8], this compound showed an inhibition of aggregation of 7.32%. In test [9], the glutamate uptake change was 3.11%. The aggregation suppression score in [11] stood at 0.0257. Besides, the red/green cell ratio (normalised) in [1] was 0.71 (inactive). The normalised cell number in [1] (setting [22]) is 0.78; in [1] (setting [23]), 0.55. Moreover, the activity remaining in [2] is 111% (inactive). In addition, the luciferase signal in test [3] is 60 AU (inactive).

Regarding `CC(CC(C(N)=O)(c1ccccc1)c1ccccc1)N(C)C` (centres undefined), in test [12], the parasite load remaining is 59.7% (inactive). Further, the viability in [12] amounted to 166%. The red/green cell ratio (normalised) in [1] is 0.86 (inactive). Besides, the normalised cell number in test [1] (setting [22]) was determined as 1.14; in test [1] (setting [23]), 0.99. The values for the fold change in [13] (stronger effect = lower value) and in [13] (setting [24]) were 0.911 (inactive) and 5.38, respectively. Further, the cell count in test [13] (setting [25]) stood at 11900; in test [13] (setting [26]), 13000. In test [17], the remaining NAD was 10 nM (inactive). Moreover, the luciferase signal in test [3] is 172 AU (inactive).

For `C[C@H]1O[C@H](OC2[C@@H](O)[C@@H](O)C(O)[C@H](O)[C@H]2O)[C@@H](N)C[C@@H]1N=C(N)C(=O)O` (some centres undefined), the parasite load remaining in test [12] is 61.4% (inactive). Further, the viability in test [12] was 141%. Besides, the red/green cell ratio (normalised) in test [1] is 1.07 (inactive). Further, the normalised cell number in [1] (setting [22]) was 1; in test [1] (setting [23]), 1.07. Moreover, the fold change was 0.847 (inactive) in test [13] (stronger effect = lower value) and 1.18 in [13] (setting [24]). For the same compound, the cell count in test [13] (setting [25]) worked out at 8950; in [13] (setting [26]), 10600. The z-score is -0.576 (inactive) in test [18] (MELAS cybrid survival, CellTiter-Glo 48 h, stronger effect = higher value); -0.393 in test [18] (Rieske KO mouse fibroblast survival, CellTiter-Glo 72 h); 0.075 (inactive) in test [19]. Also, in [3], the luciferase signal is 128 AU (inactive).

Turning to `c1cncc(C2CCCCN2)c1` (centres undefined), the survival in [20] was 6.5 (inactive). In addition, the red/green cell ratio (normalised) in test [1] (setting [21]) was 0.98 (inactive). In addition, the results for the normalised cell number in [1] (setting [22]) and in test [1] (setting [23]) were 1.09 and 1.07, respectively. For the same compound, the activity remaining in [2] is 102% (inactive). Besides, the luciferase signal in test [3] is 20 AU (inactive).

Values taken from PubChem BioAssay.
